ADAM17 inh: inhibitors of human ADAM17. P78536. recombinant ADAM17, EDANS/DABCYL FRET peptide cleavage. inhibition, % at 6.95 µM. 370,000 compounds, 0.83% hits;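 active = inhibition above the mean of compounds lying between control limits plus 3 SD, set per campaign, cut at about 8.5% in these data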
GC-B act: GC-B (human) receptor activation | HEK293-GC-B cells, CNP EC30, cGMP TR-FRET; 0% at EC30 CNP, 100% saturating CNP | activation, % at 10 µM | 370,000 compounds, 0.11% hits;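 active = activation at 10 µM reaching about 35% in either raw or pattern-adjusted values, limit read from the data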
GC-A act: GC-A (human) enzyme activation. P16066. HEK293 GC-A cells, cGMP TR-FRET, EC30 ANP; 0% at EC30 ANP, 100% saturating ANP. activation, % at 10 µM. 370,000 compounds, 0.14% hits; in the data active = activation above about 40%
Target sequence (P16066 whole entry, looked up): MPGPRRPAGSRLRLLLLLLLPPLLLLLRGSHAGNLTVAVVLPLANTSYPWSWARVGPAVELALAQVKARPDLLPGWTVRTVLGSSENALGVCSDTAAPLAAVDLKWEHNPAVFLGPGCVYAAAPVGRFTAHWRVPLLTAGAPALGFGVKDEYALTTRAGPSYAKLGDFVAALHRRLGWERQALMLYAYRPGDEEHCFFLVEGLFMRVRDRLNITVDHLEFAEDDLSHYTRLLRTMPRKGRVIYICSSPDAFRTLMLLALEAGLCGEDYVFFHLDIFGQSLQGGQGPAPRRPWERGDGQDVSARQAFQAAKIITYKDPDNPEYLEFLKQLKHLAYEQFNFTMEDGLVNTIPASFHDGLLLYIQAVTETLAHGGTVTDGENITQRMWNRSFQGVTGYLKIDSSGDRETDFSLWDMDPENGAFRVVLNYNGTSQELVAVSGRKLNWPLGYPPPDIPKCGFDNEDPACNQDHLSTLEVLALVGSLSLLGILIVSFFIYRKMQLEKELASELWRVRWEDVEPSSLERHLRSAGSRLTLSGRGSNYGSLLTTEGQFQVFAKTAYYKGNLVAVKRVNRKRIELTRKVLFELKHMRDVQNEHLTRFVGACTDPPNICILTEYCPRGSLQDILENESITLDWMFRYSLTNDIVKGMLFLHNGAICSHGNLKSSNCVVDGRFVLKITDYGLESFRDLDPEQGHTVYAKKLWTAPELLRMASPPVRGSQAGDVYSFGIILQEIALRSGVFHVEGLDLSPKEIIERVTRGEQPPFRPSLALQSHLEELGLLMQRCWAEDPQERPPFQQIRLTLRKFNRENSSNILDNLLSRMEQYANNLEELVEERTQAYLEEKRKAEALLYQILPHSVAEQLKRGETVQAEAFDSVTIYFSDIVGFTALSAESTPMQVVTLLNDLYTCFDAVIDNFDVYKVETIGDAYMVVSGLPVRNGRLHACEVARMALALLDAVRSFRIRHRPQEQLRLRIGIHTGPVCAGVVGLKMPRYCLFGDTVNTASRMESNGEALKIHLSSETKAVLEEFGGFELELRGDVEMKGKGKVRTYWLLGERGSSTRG
FAS-TE inh: blocks the thioesterase domain of human fatty acid synthase; 360,000 compounds, 0.67% hits; recombinant FAS-TE, OMFH fluorogenic substrate, fluorescence endpoint; inhibition, % at 15 µM; P49327;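 active = compounds whose normalised, plate-corrected inhibition of enzyme fluorescence in the single-dose primary screen is 50% or more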
ADAM10 inh: inhibitors of human ADAM10; O14672; recombinant ADAM10, EDANS/DABCYL FRET peptide cleavage, 3 h; inhibition, % at 7 µM; 370,000 compounds, 0.62% hits; AID 720582;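 active = inhibition above a per-campaign cutoff equal to the mean of compounds falling between control-based bounds plus 3 SD, cut at about 20% in these data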
ADAM10 ctr: ADAM10 inhibition, counter-screen for ADAM17 exosite hits. shares compounds with ADAM17 inh. recombinant ADAM10, EDANS/DABCYL FRET peptide cleavage, 3 h. inhibition, % at 6.95 µM. 2,900 compounds, 47% hits. AID 743256;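 active = mean inhibition over the triplicate runs exceeds the activity threshold set in the earlier primary screen, cut at about 20% in these data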
ADAM17 confirm: confirmation of inhibitors of human ADAM17. 2,900 compounds, 65% hits. inhibition, % at 6.95 µM. AID 743257. shares compounds with ADAM17 inh. recombinant ADAM17, EDANS/DABCYL QFRET peptide cleavage;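 active = mean inhibition across replicates above the hit cutoff set in the primary screen, cut at about 8.5% in these data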
Each line names hits and unclear results; the compound was inactive in the other large screens (follow-up assays come after a bar, where shown). Sampled rows, rich in hits. Any-hit rate of the full collection: about 2%.

Cc1cc(NC(=O)c2ccc(NS(=O)(=O)c3ccccc3F)cc2)no1	none (no result: FAS-TE inh)
COc1ccc(Nc2ccc([N+](=O)[O-])cn2)cc1	ADAM17 inh 10.1 | ADAM10 ctr inactive | ADAM17 confirm inactive
COc1cc(/C=C(\C#N)c2ccccn2)ccc1OCc1ccccc1	ADAM17 inh 9.4 | ADAM10 ctr inactive | ADAM17 confirm 15.9
Cc1ccc(S(=O)(=O)N2CCC(C(=O)Nc3ccc(S(=O)(=O)N4CCCC4)cc3)CC2)cc1	ADAM17 inh 13 | ADAM10 ctr 21 | ADAM17 confirm 11
COc1ccc(C2CC(=O)c3c(O)cc(O)cc3O2)c(CC=C(C)C)c1OC (centres undefined)	ADAM17 inh 13.8 | ADAM10 ctr 25.2 | ADAM17 confirm 14.4
COC(=O)C1=C(C)N(Cc2cccc(C(F)(F)F)c2)C(=NCc2ccc3c(c2)OCO3)NC1c1ccccc1 (centres undefined)	none (no result: FAS-TE inh)
Cc1ccc(S(=O)(=O)NCCCc2ccc3c(c2)[C@]2(CCC[C@@H](OCc4ccccc4)[C@@H]2NC(=O)CCc2ccccc2)C(=O)N3Cc2ccccc2)cc1	none (no result: FAS-TE inh)
Cc1ccc(NC(=O)CCS(=O)(=O)c2ccc3c(c2)NC(=O)C(C)S3)cc1Cl (centres undefined)	none
Cc1c(Cl)cccc1NC(=O)CN1CCC(C(O)(c2ccccc2)c2ccccc2)CC1	ADAM17 inh 8.8 | ADAM10 ctr 30.1 | ADAM17 confirm 16.5
COC(=O)[C@]12C[C@H](CC(=O)NCc3cccs3)C(=O)N(Cc3ccccc3)C1=C[C@H](C(C)C)O[C@@H]2C1CC1	none (no result: FAS-TE inh)
CCOc1ccc(-c2cc(C(=O)NCc3ccc(C(F)(F)F)cc3)[nH]n2)c(C)c1	none
COc1ccc(S(=O)(=O)N(C)C[C@H]2Oc3ccc(NS(=O)(=O)c4ccccc4)cc3CC(=O)N([C@H](C)CO)C[C@@H]2C)cc1	ADAM17 inh 13.4 | ADAM10 ctr inactive | ADAM17 confirm inactive
C[C@H](CO)N1C[C@H](C)[C@@H](CN(C)S(=O)(=O)c2ccc(F)cc2)Oc2c(NC(=O)c3ccncc3)cccc2C1=O	ADAM17 inh 10.3 | ADAM10 ctr inactive | ADAM17 confirm inactive
COc1ccc(CN2C(=O)N3Cc4ccccc4C3CS2(=O)=O)cc1 (centres undefined)	none (no result: FAS-TE inh)
CC(C)COc1ccc(CSCCNC(=S)Nc2ccccc2)cc1	ADAM17 inh 9.1 | ADAM10 ctr 28.7 | ADAM17 confirm 13.3
O=C(Nc1cccc(O)c1)c1ccc(S(=O)(=O)N2CCCCCC2)cc1	ADAM17 inh 10 | ADAM10 ctr inactive | ADAM17 confirm inactive
COc1cccc(-c2nnc(SCC(=O)Nc3ccc(Oc4ccccc4)cc3)n2Cc2ccco2)c1	ADAM17 inh 9.1 (no result: FAS-TE inh) | ADAM10 ctr 26.7 | ADAM17 confirm 15.9
CN1C2=N[C@@H](c3ccc4c(c3)OCO4)CC(=O)N2/C(=C\c2ccccc2)[C@H]1c1ccccc1	none (no result: FAS-TE inh)
Cc1ccc(C)c(NC(=O)CN(C)C(=O)Cc2ccc(Cl)cc2Cl)c1	none
CC(=O)Oc1ccc(/C=c2\sc3ncnn3c2=O)cc1	none
CCOc1ccc(N=C2SC(C(=O)Nc3ccccc3C#N)C(N)=C2C(=O)Nc2ccc(Cl)cc2)cc1 (centres undefined)	ADAM17 inh 9.4 | ADAM10 ctr 21.2 | ADAM17 confirm 16.4
CC1CCC(NC(=O)C(NS(=O)(=O)c2cccc3nsnc23)C(C)C)CC1 (centres undefined)	ADAM17 inh 13.5 | ADAM10 ctr inactive | ADAM17 confirm inactive
Cn1c(SC2CCCC2)nnc1-c1ccco1	none (no result: FAS-TE inh)
O=c1[nH]c(=S)n(-c2ccc(Br)cc2)c2ncccc12	ADAM17 inh 11 | ADAM10 ctr inactive | ADAM17 confirm 11
O=C(CCn1c2c(c3ccccc31)CCCC2)NNC(=O)c1ccc(Cl)c([N+](=O)[O-])c1	none
CCCc1c(-c2ccc(F)cc2F)ncn1Cc1cccc(-c2ccccc2)c1	ADAM17 inh 16.1 (no result: FAS-TE inh) | ADAM10 ctr inactive | ADAM17 confirm inactive
CC(C)Oc1ccc(C(=O)Nc2ccc(Cl)c(S(=O)(=O)Nc3ccc(Cl)cc3)c2)cc1	ADAM17 inh 10 | ADAM10 ctr 26 | ADAM17 confirm 16
Cc1onc(-c2ccc(Cl)cc2)c1-c1ccn(S(=O)(=O)c2ccccc2)n1	ADAM17 inh 14 (no result: FAS-TE inh) | ADAM10 ctr inactive | ADAM17 confirm 10

Compound activity (PubChem)
